Assay outcomes from PubChem.
Hits are enriched below; roughly 15% of the tested compounds scored in any of these assays.
Pf growth 96h: inhibits malaria parasite growth, 96 h | P. falciparum luciferase reporter growth, 96 h | 6.9% of 320,000 active | Potency, µM (highest dose often 28.7 µM), hits mostly inhibitors | AID 504834
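P. falciparum expressing integrated firefly luciferase grown in erythrocytes (2% hematocrit, 0.05% parasitemia final) with compounds for 96 hours at 37 C, 5% CO2. Growth inhibition read as loss of luminescence after adding luciferase detection reagent.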
Sm TGR inh: blocks Schistosoma mansoni thioredoxin glutathione reductase; purified TGR, DTNB reduction, TNB absorbance 405 nm; Potency, µM (highest dose often 114 µM), usual class: inhibitors; 3% of 360,000 active; further: nearly all actives have a fitted effect of over 60% in size
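Kinetic colorimetric format: TGR-catalysed, NADPH-driven DTNB reduction monitored via TNB absorbance. Enzyme dispensed at 20 nM; compound exposure 15 min at room temperature before reaction start.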
HCMV inh: human cytomegalovirus inhibition | activity change, negative = inhibition, % at 57.5 µM | 4.5% of 410,000 active | AID 1259415 | HFF cells, HCMV-luciferase reporter, 72 h; active compounds read low; in the data active means activity change below about -60%; inconclusive means no clear call, values can overlap the other calls; inactive means above about -39%
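Luciferase read-out from HCMV-luciferase-infected HFFs (MOI 1 PFU/cell) 72 h post infection at 37C; compounds added after 16 h cell attachment; activity normalized between buffer-only basal and Salinomycin (10uM) inhibitor controls.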
Pf growth 48h: inhibits P. falciparum growth in the first generation, 48 h; P. falciparum luciferase growth in erythrocytes, 48 h; Potency, µM (series often up to 28.7 µM), actives largely listed as inhibitors; 5.9% of 310,000 active
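Luminescence readout; reporter = integrated firefly luciferase in P. falciparum. RBC culture at 2% hematocrit, 0.1% parasitemia final, 37 C/5% CO2; decreased signal taken as growth inhibition.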
HCV inhibitor: HCV inhibition; Potency, µM (series often up to 41.8 µM), actives largely listed as inhibitors; Huh7.5.1 HCVcc-Cre infection, luciferase reporter, 44 h; AID 651820; 3.4% of 340,000 active
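1,000 cells/well; 4 h culture; + compound; + HCVcc-Cre (~0.5 moi); 44 h; luciferase substrate, RT 15 min; read 15 sec.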
SARS PLP yeast: inhibitors of SARS-CoV papain-like protease in yeast; S. cerevisiae expressing SARS-CoV PLpro, growth rescue; Potency, µM (top dose mostly 32.9 µM), hits mostly activators; 0.19% of 330,000 active; calls by dose curve; further: nearly all actives have a fitted effect of over 55% in size
A number is an active result; . = inactive; ? = inconclusive; / = no result shown; ! = not confirmed by another sample; [ ] = remark or other dose. Unless noted, the call rests on the fitted dose curve; in most records, active means well fitted curve in the direction sought with a large enough effect; inconclusive means small, poorly fitted or top-dose-only effect, or another doubt; inactive means no such curve, though single readings can be large; an effect the other way counts as inactive or inconclusive.

SMILES	Pf growth 96h	Sm TGR inh	HCMV inh	Pf growth 48h	HCV inhibitor	SARS PLP yeast
O=c1c2ccccc2[nH]c(=S)n1CCCN1CCN(c2ccccc2F)CC1	?	.	-63	.[0.00184 µM]	?	.
CN(C)Cc1csc(Nc2ccc(C(=O)c3ccccc3)cc2)n1	/	/	.	/	/	/
CCn1cc(C(=O)NC(C)C2CC3CCC2C3)cn1 (stereo not drawn)	.	.	.	.	.	.
N#Cc1cc2c(=O)n3ccccc3nc2n(-c2ccccc2Cl)c1=O	.	.	.	.	.	.
CCOC(=O)c1nc(Nc2ccc(OC)cc2)c2ccccc2n1	?	.	.	.	?	.
O=C(Cn1c(=O)n(Cc2ccccc2)c(=O)c2ccccc21)NCc1ccco1	.	.	.	/	?	.
Cc1ccc(CNC(=O)CCS(=O)(=O)c2cc3c(cc2Cl)NC(=O)CO3)cc1	.	.	-105!	?	.	.
Cc1ccc(-c2c(C)nn3c(N4CCOCC4)cc(C)nc23)cc1	?	.	?	.	.	.
O=C(CC12CC3CC(CC(C3)C1)C2)N/N=C/c1ccc([N+](=O)[O-])o1	.	.	.	5.2µM	?	.
COc1ccc(OC)c(NC(=O)Cc2c(C(=O)O)n(C)c3ccc(C)cc23)c1	/	.	.	/	/	/
N#CCc1c(C#N)c(N)nc(Nc2ccccc2)c1C#N	.	20µM	.	.	.	.
Brc1ccc2ncnc(Nc3cccc4ccccc34)c2c1	13µM	.	-66	?	?	.
O=C(c1ccc(-n2cncn2)c([N+](=O)[O-])c1)N1CCN(S(=O)(=O)c2ccccc2F)CC1	.	.	.	?	.	.
CC(=O)c1cc(NC(=O)c2ccc([N+](=O)[O-])cc2)c(=O)oc1C	.	22µM	.	.	.	.
O=C(COc1coc(CN2CCN(c3ccccc3)CC2)cc1=O)Nc1ccccc1	?	?	.	?	.	.
COc1ccc(C)cc1NC(=O)C(NCC1CCCO1)c1ccccc1 (stereo not drawn)	?	.	.	.	.	.
Cc1cc(NCc2ccccc2)c2ccccc2n1	?	.	?	3.29µM	11.2µM	.
O=C(CSc1nnc(-c2ccncc2)n1Cc1ccco1)c1ccc(Cl)cc1	?	0.89µM	.	.	.	.
COc1ccc(N/N=C/c2c(C(=O)O)ccc3ccccc23)cc1	7.4µM	?	-100	2.6µM	?	.
O=C(NCc1ccccc1F)c1ccc(S(=O)(=O)N2CCCCCC2)cc1	?	.	?	?	.	.
Cc1c(NC(=O)c2noc(C(C)C)c2[N+](=O)[O-])c(=O)n(-c2ccccc2)n1C	?	.	.	/	.	.
CC1C/C(=N/Nc2ccc([N+](=O)[O-])cc2[N+](=O)[O-])CC(C)(C)C1 (stereo not drawn)	?	.	.	10µM	.	.
Cc1ccccc1-n1c(-c2ccc([N+](=O)[O-])cc2)nc2ccccc2c1=O	.	.	.	.	.	.
CC(C)N(C(=O)N1CCN(c2ccnc3cc(Cl)ccc23)CC1)C(C)C	8.28µM	.	-89.8	8.28µM	?	.
Cc1cccc(C)c1NC(=O)C1(C)CSCC(=O)N1Cc1ccco1 (stereo not drawn)	/	/	.	/	/	/
SMILES	Pf growth 96h	Sm TGR inh	HCMV inh	Pf growth 48h	HCV inhibitor	SARS PLP yeast
Cc1ccc(S(=O)(=O)N2CCN(CC(=O)N(CC(C)C)c3c(N)n(CC(C)C)c(=O)[nH]c3=O)CC2)c(C)c1	4.1µM	.	.	?	.	.
O=C(CN1C(=O)COc2ccccc21)NCCCN1CCCCC1	1µM	.	.	.	.	.
O=C(NCc1cccnc1)c1ccc(COc2ccccc2Br)cc1	.	.	-76	.[5.75 µM]	?	.
CC(=O)c1c(C)[nH]c(C(=O)OCC(=O)Nc2cccc(S(=O)(=O)N3CCCC3)c2)c1C	0.83µM	.	-65	5.9µM	?	.
CCOc1ccc(CCNC(=O)c2cnc3sc(N(CC)CC)nn3c2=O)cc1OCC	/	.	.	/	/	/
O=c1oc(Cl)c(Cl)c2ccccc12	.	3.2µM	?	?	.	/
Cc1ccc(-n2nc3c(=O)n(CC(=O)NCCc4ccccc4C)nc(C)c3c2C)cc1	.	.	-73	?	5µM	.
CC1=C(C(=O)Nc2ccccc2)C(c2ccccc2C)n2nc(SCC(=O)c3ccc(C)cc3)nc2N1 (stereo not drawn)	/	.	.	/	/	/
CC1=NN(c2nc(-c3ccc(C)cc3)cs2)C(=O)C1N=Nc1cccc(O)c1 (stereo not drawn)	.	.	.	.	.	.
COc1ccc(OC)c(CN2CCN(Cc3cc(OC)c(OC)c(OC)c3)CC2)c1	13µM	.	.	.	.	/
CCN(Cc1ccccc1)C(=O)COC(=O)c1cc(S(=O)(=O)Nc2c(C)n(C)n(-c3ccccc3)c2=O)ccc1C	?	.	-65	.	.	.
Cc1ccc(/C=C2\C(=O)NC(=O)N(CCc3ccc(F)cc3)C2=O)o1	.	11µM	.	.	.	.
CCCCN(CC)CCNC(=O)c1cc2c(-c3ccccc3F)nn(C)c2s1	.	.	.	2.1µM	?	.
CC(NC(=O)c1cccc(NC(=O)c2nsc3ccccc23)c1)c1ccccc1 (stereo not drawn)	/	.	.	/	/	/
CCc1nnc(NC(=O)CN2CCC(O)(c3ccccc3OC)CC2)s1	/	.	.	.	.	.
Cc1cc(C)nc(SCc2nnc(SCC(=O)O)n2-c2ccccc2)n1	.	/	.	.	.	.
Cc1cc(F)ccc1NC(=O)CCS(=O)(=O)c1cc2c(cc1C)NC(=O)CO2	/	.	-105	/	/	/
FC(F)Sc1ccc(-n2c(-c3ccc(Cl)cc3)c[n+]3c2CCC3)cc1	?	.	.	?	.	.
CCN(CC)c1ccc(NC(=S)NC(=O)C2CCC2)cc1	12µM	?	.	.	?	.
Cc1cn(CC(=O)N[C@H](C)c2cccc3ccccc23)c(=O)[nH]c1=O	/	/	.	/	.	/
COc1ccc(C(=O)Nc2cc(C(C)C)c(O)c(S(=O)(=O)c3ccc(OC)cc3)c2C)cc1	/	.	-104	/	/	/
CC1=CC(C)(C)N(S(=O)(=O)c2ccc(F)cc2)c2ccc(C)cc21	15µM	.	?	/	?	.[6.58 µM]
CC(NC(=O)c1ccco1)c1nc(-c2ccc(C(C)(C)C)cc2)no1 (stereo not drawn)	?	.	.	.	16µM	.
COc1cccc(OCCn2cc(C(=O)c3ccco3)c3ccccc32)c1	.	?	.	1.85µM	20µM	.
Cc1cc(C(C)(C)C)cc(C)c1CC1=NCCN1	?	.	.	?	.[8.37 µM]	.
CC(C)C(=O)N1CCC(Cc2ccccc2)CC1	?	.	.	.	.	.
